# Values without a mark were called inactive. Inconclusive results are not listed. Active and inactive are the calls of the source. Unless noted, calls follow the shape of the dose curve; as a rule, active = well fitted curve in the direction sought with a large enough effect; inconclusive = small, poorly fitted or top-dose-only effect, or another doubt; inactive = no such curve, though single readings can be large; an effect the other way counts as inactive or inconclusive.
# Tests used:
# [1] = target: Lysosomal acid glucosylceramidase (Homo sapiens) (UniProt P04062); test: Glucocerebrosidase-p2 (AID 348; in the data active = potency below about 10 µM; also: potency is read from the fitted curve at half-maximal effect); settings: purified GBA, blue fluorogenic substrate, 40 min
# Procedure, shortened: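 Normal human glucocerebrosidase (0.2 nM) with blue fluorogenic substrate (80 uM final) in citrate/phosphate pH 5.9 with 10mM sodium taurocholate, 0.01% tween-20; 40 min RT, NaOH/glycine stop; fluorescence Ex 365/Em 440; AC50 from a titration from 0.6 nM upwards.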
# [2] = AP1 Signaling Pathway (AID 357; active = well fitted curve in either direction with a large enough effect, not every such curve was filed as active; also: % is scaled to controls: 0 for no effect and ±100 for the full control effect); settings: ME-180 AP-1-bla reporter, EGF-induced, beta-lactamase ratio, 5 h; at 7.69 µM (top of the series) unless noted
# Procedure, shortened: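 AP-1-bla ME-180 cells with beta-lactamase reporter under AP-1 response element, stimulated with EC50 EGF; compounds titrated, 5 hours at 37 degrees Celsius. CCF4 read at 460/530 nm ratio; positive and negative modulators judged by AC50.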
# [3] = target: Cytochrome P450 1A2 (Homo sapiens) (UniProt P05177); test: p450-cyp1a2 (AID 410; calls by dose curve; also: potency is read from the fitted curve at half-maximal effect;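 as to activity change, negative = inhibition: -100% = full effect of reference inhibitor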)
# Procedure, shortened: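 20nM CYP1A2, 100uM Luciferin-ME (=Km), 100mM KPO4; cpd 10 min RT; +NADPH regen, 60 min RT; stop/detect 20 min; luminescence. Normalized to furafylline 57 uM = full inhibition.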
# [4] = NFAT Signaling Pathway (AID 444; active = well fitted curve in either direction with a large enough effect, not every such curve was filed as active;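 also: carbachol stimulus at about its EC50 of 1 µM final; % is scaled to controls: 0 for no effect and ±100 for the full control effect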); settings: Jurkat NFAT-bla M1, carbachol, beta-lactamase ratio, 5 h; at 7.69 µM (top of the series) unless noted
# Procedure, shortened: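 Read-out: CCF4 FRET ratio (460 nm/530 nm) after 1 h RT dye loading, used for %activity and AC50 from titration series. Cells: Jurkat NFAT-β-lactamase/M1 line, treated with compound plus 1 uM carbachol for 5 h, 37 °C.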
# [5] = Stat Signaling Pathway (AID 446; active = well fitted curve in either direction with a large enough effect, not every such curve was filed as active;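 also: ME-180 cervical cancer cells given 40 pM IL-6 alongside compound; SIE-controlled beta-lactamase reporter measured as 460/530 nm FRET emission ratio; % is scaled to controls: 0 for no effect and ±100 for the full control effect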)
# Procedure, shortened: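 Emission at 460 and 530 nm (excitation 405 nm) reports SIE-controlled beta-lactamase in ME-180 cells. Cells received compound with 40 pM IL-6 for 5 hrs at 37 C; data scaled between 300 pM IL-6 and 125 nM JAK-inhibitor controls.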
# [6] = target: Glucocorticoid receptor (Homo sapiens) (UniProt P04150); test: GR-GFP Redistribution (AID 450;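 active = compounds whose dose series gives a full or clear partial fitted curve of increased nuclear translocation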; also: potency is read from the fitted curve at half-maximal effect); settings: U2OS GR-GFP nuclear translocation, laser cytometry, 2 h
# [7] = target: Glucocorticoid receptor (Homo sapiens) (UniProt P04150); test: GR-EFC Redistribution (AID 451; calls by dose curve; also: potency is read from the fitted curve at half-maximal effect); settings: CHO-K1 GR-EFC translocation, beta-gal luminescence, 2 h
# Procedure, shortened: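 Translocation of GR-ED fusion to nuclear EA restores b-gal, read by luminescence after 1 h room-temperature detection. Engineered CHO-K1 biosensor cells, 1,000/well, exposed 2 h at 37 C to titrations up to 46 uM final.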
# [8] = target: 3',5'-cyclic-AMP phosphodiesterase 4B (Homo sapiens) (UniProt Q07343); test: qHTS Assay for Inhibitors of PDE-IV (AID 607; active = well fitted activation curve with a large enough effect in the main read-out, with a control signal flat, not every such curve was filed as active; also: potency is read from the fitted curve at half-maximal effect)
# Procedure, shortened: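 The readout is membrane depolarisation from a cAMP-sensing CNG channel, detected with a potential dye at ex 535/em 590. Cells were HEK293-derived (endogenous PDE-IV) at 1000 cells/well, titrated up to 22.9 uM final.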
# [9] = target: Cytochrome P450 3A4 (Homo sapiens) (UniProt P08684); test: qHTS Assay for Inhibitors and Substrates of Cytochrome P450 3A4 (AID 884); also: % is scaled to controls: 0 for no effect and ±100 for the full control effect; nearly all actives have a fitted effect of over 50% in size
# Procedure, shortened: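 Luminescent readout of luciferin produced by CYP3A4 (20 nM) dealkylation of Luciferin-PPXE, 25 uM (its KM). NADPH-driven reaction ran 60 min at RT after 10 min compound preincubation; data scaled to 57 uM ketoconazole as 100% inhibition.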
# [10] = target: Dual specificity protein kinase CLK4 (Homo sapiens) (UniProt Q9HAZ1); test: qHTS Assay for Inhibitors of CDC-like Kinase 4 (Kinase-Glo Assay) (AID 1770); also: nearly all actives have a fitted effect of over 65% in size; also: potency is read from the fitted curve at half-maximal effect
# Procedure, shortened: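 Substrate mix (RS peptide 100 uM, ATP 1 uM) dispensed, compound pinned in, then Clk4 added to 25 nM final. Incubated 4.5 h at RT; Kinase-Glo reagent added, luminescence read after 5 min.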
# [11] = target: Dual specificity protein kinase CLK4 (Homo sapiens) (UniProt Q9HAZ1); test: qHTS Assay for Inhibitors of CDC-like Kinase 4 (ADP-Glo Assay) (AID 1771); also: nearly all actives have a fitted effect of over 70% in size; also: potency is read from the fitted curve at half-maximal effect
# Procedure, shortened: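 25 nM Clk4, 100 uM RS peptide, 1 uM ATP (final); 2 mM MgCl2, 0.5 mM EGTA, 2.5 mM DTT, 0.01% Triton X-100; 1 hr RT. ADP-Glo readout: ATP depletion 45 min, conversion/luciferase 30 min, luminescence.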
# [12] = target: Dual specificity protein kinase CLK4 (Homo sapiens) (UniProt Q9HAZ1); test: qHTS Assay for Inhibitors of CDC-like Kinase 4 (ADP-FP Assay) (AID 1795); also: nearly all actives have a fitted effect of over 60% in size; also: potency is read from the fitted curve at half-maximal effect
# Procedure, shortened: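 Clk4 6.25 nM; RS peptide 100 uM; ATP 1 uM; 25 mM Tris pH 7.5, 10 mM MgCl2; 1 h reaction. ADP detected via antibody/orange tracer FP displacement; TG003 positive control.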
# [13] = target: Ubiquitin carboxyl-terminal hydrolase 1 (Homo sapiens) (UniProt O94782); test: Inhibitors of USP1/UAF1: Pilot qHTS (AID 504865);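 also: rhodamine fluorescence freed from ubiquitin-rhodamine substrate followed over time; top concentration of the series differs between compounds; % is scaled to controls: 0 for no effect and ±100 for the full control effect; nearly all actives have a fitted effect of over 35% in size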
# Procedure, shortened: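 In 50mM HEPES pH 7.8 containing 0.5mM EDTA, 1mM TCEP, 0.1 mg/ml BSA and 0.01% Tween-20, 1nM USP1/UAF1 is exposed to compound for 15 min, then Ub-Rho (150nM final) is added and fluorescence is read over time.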
# [14] = target: Mitogen-activated protein kinase 10 (Mus musculus) (UniProt Q61831); test: JNK3 AlphaScreen Assay (AID 530; active = well fitted curve in either direction with a large enough effect, not every such curve was filed as active;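 also: kinase came from lysate of stimulated human HepG2 cells; signal reports phosphorylation of biotinylated GST-cJun 1-79 at Ser73 with 10 µM ATP; % is scaled to controls: 0 for no effect and ±100 for the full control effect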)
# Procedure, shortened: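 Kinase buffer: 20 mM Tris-HCl pH 7.6, 10 mM MgCl2, 1 mM DTT, 0.1 mM Na3VO4, 0.01% Tween-20; ATP 10 uM. Substrate biotin-GST-cJun(1-79), enzyme from activated HepG2 lysates. Detection by Ser73 phospho-antibody AlphaScreen.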
# [15] = target: Cytochrome P450 2C19 (Homo sapiens) (UniProt P33261); test: qHTS Assay for Inhibitors and Substrates of Cytochrome P450 2C19 (AID 899); also: potency is read from the fitted curve at half-maximal effect; nearly all actives have a fitted effect of over 60% in size
# Procedure, shortened: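 Reactions contain 5nM enzyme, 10uM Luciferin-H EGE (KM) and 50mM KPO4; compound preincubates 10 min at 37C, NADPH regeneration starts turnover for 60 min. Luminescence after detection reagent gives activity.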
# [16] = NCATS anti-infectives library activity on the primary C. elegans qHTS viability assay (AID 1745855; calls by dose curve; also: potency is read from the fitted curve at half-maximal effect)
# Procedure, shortened: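 Titration-based screen in worms: eggs hatched overnight in M9, L1 larvae fed TOP10 capsules in S medium with compound, incubated 21 °C for 7 days; fluorescent objects gated by size and intensity at days 0, 3 and 7.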
# [17] = target: Cytochrome P450 3A4 (Homo sapiens) (UniProt P08684); test: qHTS Assay for Activators of Cytochrome P450 3A4 (AID 885); also: nearly all actives have a fitted effect of over 65% in size
# Procedure, shortened: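 Activators are scored by enhanced luminescence from CYP3A4 conversion of luciferin-PPXE (25uM, equal to KM) to luciferin, after 60 min at RT with an NADPH-regenerating system.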
# [18] = target: Cytochrome P450 2D6 (Homo sapiens) (UniProt P10635); test: qHTS Assay for Inhibitors and Substrates of Cytochrome P450 2D6 (AID 891); also: potency is read from the fitted curve at half-maximal effect; nearly all actives have a fitted effect of over 60% in size
# Procedure, shortened: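 Luminescent read-out of luciferin formed by 5 nM human CYP2D6 demethylating 30 uM Luciferin-ME EGE (Km level) over 60 min at room temperature after NADPH regeneration addition. Data normalized to full inhibition by 1.43 uM quinidine.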
# [19] = qHTS Assay for Identification of Small Molecule Agonists for Hypoxia Response Element Signaling Pathway (AID 914; active = well fitted activation curve with a large enough effect in the signal ratio, with a control signal flat, not every such curve was filed as active; the % refers to the signal ratio; also: % of control where 0% means no effect); settings: ME-180 (cervical carcinoma) HRE-bla reporter, beta-lactamase ratio, CoCl2, 17 h; activation: active compounds read high
# Procedure, shortened: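 HRE-bla ME-180 assay for agonist-like enhancement of an EC50 CoCl2 stimulus: 17 h at 37 degrees Celsius, CCF4 for 2.5 h, ratiometric 460/530 nm signal converted to %Activity and fitted to AC50.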
# Dual specificity protein kinase CLK4 (Homo sapiens), sequence (Q9HAZ1 whole entry, looked up): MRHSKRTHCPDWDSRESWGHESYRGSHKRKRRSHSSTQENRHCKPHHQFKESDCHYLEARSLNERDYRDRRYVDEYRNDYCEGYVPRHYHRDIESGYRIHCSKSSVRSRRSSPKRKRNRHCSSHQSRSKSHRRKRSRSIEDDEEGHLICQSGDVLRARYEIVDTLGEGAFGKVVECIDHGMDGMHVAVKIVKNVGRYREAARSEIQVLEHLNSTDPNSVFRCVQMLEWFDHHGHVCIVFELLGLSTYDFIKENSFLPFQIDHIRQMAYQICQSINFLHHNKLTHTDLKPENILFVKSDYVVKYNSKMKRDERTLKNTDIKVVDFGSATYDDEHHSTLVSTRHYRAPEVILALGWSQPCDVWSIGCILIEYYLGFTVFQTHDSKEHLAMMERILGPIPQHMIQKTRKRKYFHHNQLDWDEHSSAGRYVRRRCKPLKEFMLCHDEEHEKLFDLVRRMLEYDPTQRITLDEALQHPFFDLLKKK
# Glucocorticoid receptor (Homo sapiens), sequence (P04150 whole entry, looked up, the tested form may be a part): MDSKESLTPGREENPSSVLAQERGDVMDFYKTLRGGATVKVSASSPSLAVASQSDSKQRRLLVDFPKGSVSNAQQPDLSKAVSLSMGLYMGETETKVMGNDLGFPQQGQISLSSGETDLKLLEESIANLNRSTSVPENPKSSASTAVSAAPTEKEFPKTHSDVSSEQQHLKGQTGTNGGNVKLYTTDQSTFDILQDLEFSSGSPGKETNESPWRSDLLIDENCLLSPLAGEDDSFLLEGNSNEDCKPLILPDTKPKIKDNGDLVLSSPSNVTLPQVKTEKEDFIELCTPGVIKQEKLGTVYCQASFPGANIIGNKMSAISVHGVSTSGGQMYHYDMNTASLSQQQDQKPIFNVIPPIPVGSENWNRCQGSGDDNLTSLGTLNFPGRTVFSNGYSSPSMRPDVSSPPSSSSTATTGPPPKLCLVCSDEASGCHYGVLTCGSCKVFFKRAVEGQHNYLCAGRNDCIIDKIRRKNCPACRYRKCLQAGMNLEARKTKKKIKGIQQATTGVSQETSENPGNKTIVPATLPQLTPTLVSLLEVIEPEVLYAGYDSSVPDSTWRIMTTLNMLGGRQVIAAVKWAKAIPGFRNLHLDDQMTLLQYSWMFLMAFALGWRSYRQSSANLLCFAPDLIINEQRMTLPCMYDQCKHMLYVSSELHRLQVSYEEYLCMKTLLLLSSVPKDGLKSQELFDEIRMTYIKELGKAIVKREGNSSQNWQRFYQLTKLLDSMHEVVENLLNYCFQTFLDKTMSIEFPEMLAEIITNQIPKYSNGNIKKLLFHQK
# Cytochrome P450 1A2 (Homo sapiens), sequence (P05177 whole entry, looked up): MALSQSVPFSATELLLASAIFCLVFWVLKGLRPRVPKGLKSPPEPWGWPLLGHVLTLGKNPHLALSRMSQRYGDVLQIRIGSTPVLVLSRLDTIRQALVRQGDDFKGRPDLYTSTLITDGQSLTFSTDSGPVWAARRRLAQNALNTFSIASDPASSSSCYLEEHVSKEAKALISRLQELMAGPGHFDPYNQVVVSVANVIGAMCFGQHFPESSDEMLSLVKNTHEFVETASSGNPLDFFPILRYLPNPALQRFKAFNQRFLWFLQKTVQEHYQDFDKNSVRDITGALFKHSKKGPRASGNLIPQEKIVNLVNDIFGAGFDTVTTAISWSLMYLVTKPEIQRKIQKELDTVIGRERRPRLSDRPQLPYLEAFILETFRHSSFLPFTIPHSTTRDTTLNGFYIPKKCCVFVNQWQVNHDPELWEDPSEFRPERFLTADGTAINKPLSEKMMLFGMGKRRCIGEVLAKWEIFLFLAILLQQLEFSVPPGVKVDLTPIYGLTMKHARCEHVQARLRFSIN
# Cytochrome P450 2C19 (Homo sapiens), sequence (P33261 whole entry, looked up): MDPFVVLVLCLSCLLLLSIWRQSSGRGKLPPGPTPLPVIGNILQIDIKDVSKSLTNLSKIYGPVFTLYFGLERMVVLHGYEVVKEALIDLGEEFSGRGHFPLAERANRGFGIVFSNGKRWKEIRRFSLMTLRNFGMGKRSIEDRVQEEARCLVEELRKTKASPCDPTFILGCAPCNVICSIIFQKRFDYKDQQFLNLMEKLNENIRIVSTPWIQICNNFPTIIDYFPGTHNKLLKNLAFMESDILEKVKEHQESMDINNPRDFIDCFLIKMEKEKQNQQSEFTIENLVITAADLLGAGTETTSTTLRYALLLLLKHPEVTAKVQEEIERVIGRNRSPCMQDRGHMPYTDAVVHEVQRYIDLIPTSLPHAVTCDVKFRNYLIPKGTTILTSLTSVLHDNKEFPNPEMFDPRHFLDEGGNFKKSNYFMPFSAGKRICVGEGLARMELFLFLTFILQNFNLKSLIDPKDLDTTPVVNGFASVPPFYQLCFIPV
# Cytochrome P450 3A4 (Homo sapiens), sequence (P08684 whole entry, looked up): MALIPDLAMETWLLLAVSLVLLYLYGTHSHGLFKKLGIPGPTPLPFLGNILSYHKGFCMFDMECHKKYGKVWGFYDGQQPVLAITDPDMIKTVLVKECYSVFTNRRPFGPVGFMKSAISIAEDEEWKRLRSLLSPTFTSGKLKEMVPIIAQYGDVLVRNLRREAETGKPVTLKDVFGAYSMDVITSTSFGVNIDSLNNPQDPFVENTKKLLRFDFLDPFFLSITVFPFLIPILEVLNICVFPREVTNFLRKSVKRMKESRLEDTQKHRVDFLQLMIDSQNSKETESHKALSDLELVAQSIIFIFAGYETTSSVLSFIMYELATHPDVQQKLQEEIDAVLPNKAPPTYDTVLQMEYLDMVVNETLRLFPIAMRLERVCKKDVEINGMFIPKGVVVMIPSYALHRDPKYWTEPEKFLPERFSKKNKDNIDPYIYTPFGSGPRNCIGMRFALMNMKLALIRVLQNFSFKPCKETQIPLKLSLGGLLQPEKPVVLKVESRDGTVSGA
# 3',5'-cyclic-AMP phosphodiesterase 4B (Homo sapiens), sequence (Q07343 whole entry, looked up): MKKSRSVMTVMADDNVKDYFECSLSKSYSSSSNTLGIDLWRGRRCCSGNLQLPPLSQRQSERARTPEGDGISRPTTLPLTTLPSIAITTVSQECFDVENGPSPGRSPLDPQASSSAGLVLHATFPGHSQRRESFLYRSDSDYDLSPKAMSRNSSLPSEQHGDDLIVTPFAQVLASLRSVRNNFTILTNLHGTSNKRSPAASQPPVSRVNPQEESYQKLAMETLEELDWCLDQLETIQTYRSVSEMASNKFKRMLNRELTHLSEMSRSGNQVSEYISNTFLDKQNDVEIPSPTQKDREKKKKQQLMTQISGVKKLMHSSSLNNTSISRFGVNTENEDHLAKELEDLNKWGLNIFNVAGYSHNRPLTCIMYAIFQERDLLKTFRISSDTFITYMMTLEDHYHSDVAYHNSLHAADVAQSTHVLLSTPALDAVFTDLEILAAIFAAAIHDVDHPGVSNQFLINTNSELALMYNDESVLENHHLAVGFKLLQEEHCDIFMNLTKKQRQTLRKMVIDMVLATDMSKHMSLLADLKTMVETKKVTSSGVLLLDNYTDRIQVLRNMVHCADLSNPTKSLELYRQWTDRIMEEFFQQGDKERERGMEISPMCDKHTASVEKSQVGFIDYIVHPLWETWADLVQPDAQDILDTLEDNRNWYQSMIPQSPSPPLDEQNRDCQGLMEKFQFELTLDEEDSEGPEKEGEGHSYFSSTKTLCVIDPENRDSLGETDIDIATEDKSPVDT
# Lysosomal acid glucosylceramidase (Homo sapiens), sequence (P04062 whole entry, looked up): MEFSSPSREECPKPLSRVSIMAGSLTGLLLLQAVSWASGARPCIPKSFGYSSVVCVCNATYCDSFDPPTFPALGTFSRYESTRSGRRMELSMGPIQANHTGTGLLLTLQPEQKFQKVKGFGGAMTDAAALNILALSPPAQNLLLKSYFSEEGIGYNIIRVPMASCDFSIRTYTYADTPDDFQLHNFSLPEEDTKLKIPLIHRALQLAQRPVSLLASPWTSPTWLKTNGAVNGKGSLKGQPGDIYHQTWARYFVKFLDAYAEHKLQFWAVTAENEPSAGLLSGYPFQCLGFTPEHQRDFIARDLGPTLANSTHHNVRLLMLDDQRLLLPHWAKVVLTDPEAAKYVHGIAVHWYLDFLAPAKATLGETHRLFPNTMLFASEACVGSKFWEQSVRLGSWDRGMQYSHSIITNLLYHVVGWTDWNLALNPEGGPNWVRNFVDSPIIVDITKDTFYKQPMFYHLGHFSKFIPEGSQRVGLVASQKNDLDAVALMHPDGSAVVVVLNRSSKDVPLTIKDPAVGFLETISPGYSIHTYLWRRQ
# Ubiquitin carboxyl-terminal hydrolase 1 (Homo sapiens), sequence (O94782 whole entry, looked up): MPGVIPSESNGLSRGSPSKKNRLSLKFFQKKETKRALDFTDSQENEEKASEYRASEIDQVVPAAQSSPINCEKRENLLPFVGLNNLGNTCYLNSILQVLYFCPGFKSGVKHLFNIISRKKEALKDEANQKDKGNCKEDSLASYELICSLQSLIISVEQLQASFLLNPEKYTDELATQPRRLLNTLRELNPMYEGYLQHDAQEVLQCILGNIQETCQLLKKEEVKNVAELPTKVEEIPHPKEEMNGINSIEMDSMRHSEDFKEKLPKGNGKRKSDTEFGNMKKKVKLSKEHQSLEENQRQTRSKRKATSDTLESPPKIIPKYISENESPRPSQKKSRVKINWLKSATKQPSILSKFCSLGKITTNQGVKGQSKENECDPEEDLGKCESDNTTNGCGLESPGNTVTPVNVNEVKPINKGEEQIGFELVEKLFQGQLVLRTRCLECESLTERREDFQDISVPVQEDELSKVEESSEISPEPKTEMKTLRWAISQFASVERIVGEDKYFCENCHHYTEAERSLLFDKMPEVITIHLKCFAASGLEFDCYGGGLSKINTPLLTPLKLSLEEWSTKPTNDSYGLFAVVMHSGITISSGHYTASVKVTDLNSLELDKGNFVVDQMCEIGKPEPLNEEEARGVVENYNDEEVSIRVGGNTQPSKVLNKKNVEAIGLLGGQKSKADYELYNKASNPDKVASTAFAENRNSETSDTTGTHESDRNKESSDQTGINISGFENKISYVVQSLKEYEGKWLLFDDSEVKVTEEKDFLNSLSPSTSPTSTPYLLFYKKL
compound,measurement,setting,value
Cn1c(=O)c(-c2ccccc2)nc2cnc(N3CCOCC3)nc21,Potency,[1],> 11.4 µM
same,"activity change, negative = inhibition",[2],-2.38%
same,Potency,[3],2 µM (active)
same,"activity change, negative = inhibition",[4],3.19%
same,outcome,[5],inactive
same,Potency,[6],> 9.22 µM
same,Potency,[7],> 46 µM
same,Potency,[8],inactive
same,Potency,[9],inactive
same,Potency,[10],inactive
same,Potency,[11],inactive
same,Potency,[12],inactive
same,Potency,[13],inactive
CCNc1ncc2ncc(=O)n(Cc3cccc(OC)c3)c2n1,Potency,[1],> 11.4 µM
same,"activity change, negative = inhibition",[2],-7.38%
same,Potency,[3],3.98 µM (active)
same,"activity change, negative = inhibition",[4],8.9%
same,outcome,[5],inactive
same,Potency,[6],> 9.22 µM
same,Potency,[7],> 46 µM
same,Potency,[14],inactive
same,Potency,[15],2 µM (active)
same,Potency,[10],3.16 µM (active)
same,Potency,[11],3.16 µM (active)
same,Potency,[12],11.2 µM (active)
same,Potency,[13],inactive
Cc1cc(/C=C/C#N)cc(C)c1Nc1ccnc(Nc2ccc(C#N)cc2)n1,Potency,[16],16.3 µM (active)
O=c1c(-c2ccccc2)nc2cncnc2n1Cc1ccccc1,Potency,[1],> 11.4 µM
same,"activity change, negative = inhibition",[2],-16.6%
same,"activity change, negative = inhibition",[4],-1.09%
same,outcome,[5],inactive
same,Potency,[6],> 9.22 µM
same,Potency,[7],> 46 µM
same,Potency,[14],inactive
same,Potency,[10],inactive
same,Potency,[11],inactive
same,Potency,[12],inactive
same,Potency,[13],inactive
N#Cc1cccc(-c2nc(NCCN3CCOCC3)c3ccccc3n2)c1,Potency,[1],> 11.4 µM
same,"activity change, negative = inhibition",[2],-13%
same,Potency,[3],1 µM (active)
same,outcome,[5],inactive
same,Potency,[6],> 46 µM
same,Potency,[7],> 46 µM
same,Potency,[14],inactive
same,Potency,[8],inactive
same,outcome,[17],inactive
same,Potency,[18],7.94 µM (active)
same,activation,[19],-16.9%
same,Potency,[10],11.2 µM (active)
same,Potency,[11],6.31 µM (active)
same,Potency,[12],7.94 µM (active)
same,Potency,[13],inactive
CC(C)c1nc(CN(C)C(=O)N[C@@H](CCN2CCOCC2)C(=O)N[C@H](CC[C@H](Cc2ccccc2)NC(=O)OCc2cncs2)Cc2ccccc2)cs1,Potency,[16],23 µM (active)
N#CCCn1c(=O)c(-c2cccc(C#N)c2)nc2cnc(Oc3cccc(Cl)c3)nc21,Potency,[1],> 11.4 µM
same,"activity change, negative = inhibition",[2],-14.2%
same,Potency,[3],inactive
same,"activity change, negative = inhibition",[4],-6.45%
same,outcome,[5],inactive
same,Potency,[6],> 9.22 µM
same,Potency,[7],> 46 µM
same,Potency,[14],inactive
same,Potency,[8],inactive
same,Potency,[10],inactive
same,Potency,[11],inactive
same,Potency,[12],inactive
same,Potency,[13],inactive
COc1cccc(Cn2c(=O)c(CCc3ccccc3)nc3cnc(N(C)C)nc32)c1,Potency,[1],> 11.4 µM
same,"activity change, negative = inhibition",[2],-2.39%
same,Potency,[3],15.8 µM (active)
same,"activity change, negative = inhibition",[4],6.19%
same,outcome,[5],inactive
same,Potency,[6],> 9.22 µM
same,Potency,[7],> 46 µM
same,Potency,[14],inactive
same,outcome,[17],inactive
same,Potency,[15],0.794 µM (active)
same,Potency,[10],inactive
same,Potency,[11],inactive
same,Potency,[12],inactive
CC1(C)CC[C@]2(C(=O)O)CC[C@]3(C)C(=CC[C@@H]4[C@@]5(C)CC[C@H](O)C(C)(C)[C@@H]5CC[C@]43C)[C@@H]2C1,Potency,[16],inactive
COc1cccc(Nc2ncc3ncc(=O)n(CCC#N)c3n2)c1,Potency,[1],> 11.4 µM
same,"activity change, negative = inhibition",[2],-26.1%
same,Potency,[3],1 µM (active)
same,"activity change, negative = inhibition",[4],-0.673%
same,outcome,[5],inactive
same,Potency,[6],> 9.22 µM
same,Potency,[7],> 46 µM
same,Potency,[14],inactive
same,Potency,[8],inactive
same,outcome,[17],inactive
same,Potency,[10],6.31 µM (active)
same,Potency,[11],3.55 µM (active)
same,Potency,[12],2.51 µM (active)
same,Potency,[13],inactive
COc1ccccc1-c1nccc(N2CCN(C)CC2)n1,Potency,[1],> 11.4 µM
same,"activity change, negative = inhibition",[2],15.6%
same,"activity change, negative = inhibition",[4],-18.8%
same,outcome,[5],inactive
same,Potency,[6],> 46 µM
same,Potency,[7],> 46 µM
same,Potency,[14],inactive
same,Potency,[8],inactive
same,activation,[19],26.2%
same,Potency,[10],inactive
same,Potency,[11],inactive
same,Potency,[12],inactive
same,Potency,[13],inactive
O=C1CC(c2ccccc2)Oc2ccccc21 (stereo unspecified),Potency,[9],inactive
same,Potency,[13],inactive
COc1ccc(-c2oc3cc(OC)c(OC)c(O)c3c(=O)c2OC)cc1O,Potency,[16],0.816 µM (active)
CCCCN(Cc1ccc(C(=O)NO)cc1)C(=O)Nc1ccccc1,Potency,[16],inactive
O=C(NO)c1cccc(C(=O)NCCc2ccccc2)c1,Potency,[16],inactive
COc1ccc(-n2c(=O)c(CCc3ccccc3)nc3cnc(OC)nc32)cc1,Potency,[1],> 11.4 µM
same,"activity change, negative = inhibition",[2],-14.2%
same,Potency,[3],15.8 µM (active)
same,"activity change, negative = inhibition",[4],0.705%
same,outcome,[5],inactive
same,Potency,[6],> 9.22 µM
same,Potency,[7],> 46 µM
same,Potency,[14],inactive
same,Potency,[8],2 µM (active)
same,outcome,[17],inactive
same,Potency,[15],6.31 µM (active)
same,activation,[19],-18.9%
same,Potency,[10],inactive
same,Potency,[11],inactive
same,Potency,[12],inactive
same,Potency,[13],inactive
c1ccc(Nc2nc(-c3cccnc3)nc3ccccc23)cc1,Potency,[1],> 11.4 µM
same,"activity change, negative = inhibition",[2],6.52%
same,Potency,[3],0.398 µM (active)
same,"activity change, negative = inhibition",[4],17%
same,outcome,[5],inactive
same,Potency,[7],> 46 µM
same,Potency,[14],inactive
same,outcome,[17],inactive
same,Potency,[10],2.51 µM (active)
same,Potency,[11],3.55 µM (active)
same,Potency,[12],2 µM (active)
same,Potency,[13],inactive

# From PubChem BioAssay (NCATS)
